The list is not random: actives were taken first. Their share in the collection is about 17%.
ClpP mod – qHTS Assay for Activators of ClpP | purified B. subtilis ClpP, FRET peptide cleavage, 20 min | Potency, µM (titrated, usually from 57.5 µM) | 340,000 tested, 1.9% active | AID 651965, 2013; active = well fitted falling curve with a large enough effect; inconclusive = small, poorly fitted or top-dose-only effect; inactive = no such curve, though single readings can be large or run the other way; also: the source files actives as falling curves though it sought activators and does not explain the sign; nearly all actives have a fitted effect of over 65% in size
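FRET quenching reversal measured ClpP activation: 10 microg/mL B. subtilis ClpP at pH 8 with the FRET-FV decapeptide, read at 430 nm after 320 nm excitation. The 20-min minus 0-min signal was scaled between DMSO/no-enzyme wells and ADEP (5.8 microM final).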
TDP1 cell CPT – DT40-hTDP1 cell growth loss with CPT | chicken DT40 Tdp1-/-;hTDP1 cells + 20 nM CPT, ATP luminescence, 48 h | Potency, µM (top dose mostly 46.2 µM), actives largely listed as inhibitors | 420,000 tested, 12% active; also: nearly all actives have a fitted effect of over 55% in size
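Chicken DT40 Tdp1-/- cells complemented with human TDP1, 400 cells/well, exposed to compounds plus 20 nM camptothecin for at least 48 h at 37 C; viability read as ATP content by CellTiter-Glo luminescence.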
TDP1 block – TDP1 (human) enzyme inhibition; Q9NUW8; recombinant TDP1, AlphaScreen DNA substrate cleavage; Potency, µM (top dose mostly 130 µM), hits mostly inhibitors; 350,000 tested, 0.28% active; also: nearly all actives have a fitted effect of over 40% in size
Target sequence (Q9NUW8 whole entry, looked up): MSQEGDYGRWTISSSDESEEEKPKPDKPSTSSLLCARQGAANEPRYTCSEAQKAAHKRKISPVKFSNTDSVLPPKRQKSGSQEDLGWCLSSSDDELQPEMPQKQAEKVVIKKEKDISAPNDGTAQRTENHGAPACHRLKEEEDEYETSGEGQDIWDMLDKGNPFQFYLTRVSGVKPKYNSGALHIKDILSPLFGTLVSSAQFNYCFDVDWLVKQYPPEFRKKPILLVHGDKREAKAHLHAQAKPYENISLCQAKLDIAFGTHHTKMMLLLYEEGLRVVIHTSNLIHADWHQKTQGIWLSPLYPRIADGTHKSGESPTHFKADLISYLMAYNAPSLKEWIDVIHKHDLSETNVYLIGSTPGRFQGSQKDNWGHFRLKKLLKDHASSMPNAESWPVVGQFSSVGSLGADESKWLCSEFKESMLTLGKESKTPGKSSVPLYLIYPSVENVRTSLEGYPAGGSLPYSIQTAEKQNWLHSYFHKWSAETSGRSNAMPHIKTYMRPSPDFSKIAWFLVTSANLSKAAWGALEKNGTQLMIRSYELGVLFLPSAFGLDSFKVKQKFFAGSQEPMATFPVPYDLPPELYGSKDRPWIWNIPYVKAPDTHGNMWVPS
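Recombinant E. coli-expressed Tdp1 (1 nM) preincubated with compound 15 min at RT, then 5'-biotin/3'-phosphotyrosine-FITC DNA substrate (15 nM) added for 5 min. AlphaScreen beads (10 ug/ml) added, 10 min RT; tyrosine-FITC cleavage read as signal loss.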
DT40 TDP1 no CPT – qHTS for Inhibitors of human tyrosyl-DNA phosphodiesterase 1 (TDP1): qHTS in cells in absence of CPT; DT40 Tdp1-/- hTDP1 cells, no CPT, ATP luminescence, 48 h; Potency, µM (highest dose often 46.2 µM), usual class: inhibitors; 420,000 tested, 15% active; also: nearly all actives have a fitted effect of over 55% in size
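Seeded 400 DT40-hTDP1 cells/well (vehicle DMSO, no 20 nM CPT); pinned compounds; ≥48 hr at 37 °C; CellTiter-Glo luminescence as viability measure.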
Numbers stand for hits; . = inactive; ? = inconclusive; / = no result given; [ ] = remark or other dose. Unless noted, calls follow the shape of the dose curve; as a rule, active = well fitted curve in the direction sought with a large enough effect; inconclusive = small, poorly fitted or top-dose-only effect, or another doubt; inactive = no such curve, though single readings can be large; an effect the other way counts as inactive or inconclusive.

SMILES | ClpP mod | TDP1 cell CPT | TDP1 block | DT40 TDP1 no CPT
O=C(Nc1ccccc1F)c1oc2ccccc2c1NC(=O)c1c(F)cccc1F | . | ? | . | ?
Cc1nn(Cc2ccc(Cl)cc2Cl)c(C)c1NC(=O)c1sc2ccccc2c1Cl | . | . | . | .
CCOC(=O)c1noc2ncn(Cc3ccc([N+](=O)[O-])cc3)c(=O)c12 | . | . | . | .
O=C1/C(=C/c2ccc(N3CCCC3)cc2)NC(=S)N1C1CC1 | . | 16µM | . | 16µM
COc1cccc(CNCc2ccco2)c1O | / | . | / | .
O=Cc1ccnc2ccccc12 | . | 2.8µM | / | .
Oc1c(C(c2ccccc2Cl)N2CCN(Cc3ccccc3)CC2)sc2nc(-c3ccco3)nn12 (stereo not given) | . | ? | . | ?
NC(=O)c1ccc(NC(=O)CNc2cc(S(=O)(=O)N3CCOCC3)ccc2N2CCCC2)cc1 | . | . | / | ?
CC(O)(c1cccnc1)c1nc(-c2cccc(C(F)(F)F)c2)cs1 (stereo not given) | . | 18.4µM | / | 14.6µM
CC(/C=C/c1ccccc1)=N\NC(=S)NC(C)C | . | 10µM | . | 10µM
Cc1cccc(-c2noc(CN(C3CCCCC3)S(=O)(=O)c3ccc(F)cc3)n2)c1 | . | 21µM | . | 15µM
Cc1ccc(O)c(NC(=O)c2cc([N+](=O)[O-])ccc2Cl)c1 | . | ? | . | 20.6µM
COc1ccc(CN(C)C(=O)CSc2nnc(C3CC3)n2C2CC2)cc1 | . | . | . | .
CC1CCN(c2ccc3c(c2)S(=O)(=O)c2cccc(C(=O)NCc4ccc(F)cc4)c2C3=O)CC1 | . | ? | . | ?
Cc1nn(Cc2ccc(Cl)c(Cl)c2)c(C)c1NC(=O)c1sc2ccccc2c1Cl | . | ? | . | 14.6µM
CN(C)c1nc(SCC(=O)Nc2ccccc2)nc(N2CCOCC2)n1 | / | . | . | .
COCCN(CCOC)c1ncnc2c1cnn2-c1ccc(Cl)cc1 | . | ? | . | ?
Nc1c(Br)cc2c([nH]c(=O)c3ccccc32)c1Br | . | ? | / | ?
COc1ccc(NS(=O)(=O)c2cccc(C(=O)NN=Cc3ccc(OC)c(O)c3)c2)cc1 | . | . | . | .
Clc1ccc2nc(-c3ccc(Br)o3)c(Nc3ccc4c(c3)OCCO4)n2c1 | . | 21µM | . | ?
CC1(OC(=O)c2ccco2)C(=O)C2=COC(C3CC3)=CC2=C(Br)C1=O (stereo not given) | / | / | . | /
COc1cc(Cl)c(C)cc1NC(=O)c1cn(C2CCCC2)c(=O)c2c1c1ccccc1n2C | . | 0.65µM | .[12.3 µM] | ?
O=C(CCNC(=O)c1ccc([N+](=O)[O-])cc1)NCc1ccccc1 | / | . | . | .
CCN1C(=O)[C@H]2[C@H]3CN=C(SC)N3[C@@](Cc3ccccc3)(C(=O)OC)[C@H]2C1=O | . | . | . | .
COc1cccc(NC(=O)CN(C)C(=O)c2cc(-c3ccc(C)o3)nc3ccccc23)c1 | . | ? | . | 21µM
SMILES | ClpP mod | TDP1 cell CPT | TDP1 block | DT40 TDP1 no CPT
COc1ccc(-c2cn3c(n2)sc2cc(C(=O)Nc4ccc(C)c(C)c4)ccc23)cc1 | . | . | . | ?
CC(=O)c1c(C)[nH]c(C(=O)OCC(=O)N(CC(C)C)C2CCS(=O)(=O)C2)c1C (stereo not given) | . | . | . | .
CSc1ccc(CN2CCOc3ccc(CN4CCCCC4CO)cc3C2)cc1 (stereo not given) | / | .[9.04 µM] | / | ?
CC(C)Cc1nnc(NC(=O)CCC(=O)N2CCN(c3ccc([N+](=O)[O-])cc3)CC2)s1 | . | 14.6µM | . | 18.4µM
O=C(N=Nc1c(O)[nH]c2ccccc12)c1cccc(S(=O)(=O)Nc2ccccc2Cl)c1 | . | ? | . | .
Cc1cccc(N2CCN(C(=O)C3CCCN(S(=O)(=O)c4c(C)noc4C)C3)CC2)c1C (stereo not given) | . | 23µM | / | 23µM
O=C(CCc1ccccc1)N(Cc1cccnc1)c1nc2c(F)cc(F)cc2s1 | . | ? | . | ?
COC(=O)c1cc(Cl)cc2c(C)c(C3(O)CCCCC3)[nH]c12 | . | ? | / | 20.6µM
CCOc1ccc(NC(=O)C2CCCN(c3nnc(-n4c(C)ccc4C)s3)C2)cc1 (stereo not given) | . | ? | . | ?
N/N=C(/Cc1nc2ccccc2[nH]1)c1ccc([N+](=O)[O-])cc1 | / | 26µM | . | ?
COc1cc(/C=C(/C#N)C(=O)Nc2ccccc2)ccc1OCc1ccc(C(=O)O)cc1 | . | . | . | ?
COc1ccc(/C=C(/C#N)c2nc(-c3ccc(-c4ccccc4)cc3)cs2)cc1 | . | ? | .[12.3 µM] | ?
COc1ccc2cccc(N3CCN(CCNC(=O)c4ccc(F)cc4)CC3)c2c1 | / | 19µM | . | 21µM
CCn1cc(C(=O)NCc2ccc(Cl)cc2)c(=O)c2cc(S(=O)(=O)N(C)C)ccc21 | / | ? | / | 21µM
Nc1cc2c3c(cccc3c1)C(=O)N(CCN1CCCC1)C2=O | / | 0.73µM | . | 1.2µM
Cc1cc2nc(N=C(N)N)nc(C)c2cc1C | ? | 14.6µM | . | 8.2µM
CCOc1cc2c(cc1OCC)C(c1ccc(F)cc1)NCC2 (stereo not given) | . | . | / | ?
COc1cccc(CC(=O)Nc2c(C(=O)N3CCN(c4ccccc4F)CC3)oc3ccccc23)c1 | . | 5.8µM | . | 4.6µM
O=C(CSc1nnc(SCc2ccccc2)s1)N/N=C/c1c[nH]c2ccccc12 | / | . | 10µM | .
Cc1cc(C)cc(OCCSc2nc(-c3ccc(C(C)(C)C)cc3)nc3cc(=O)[nH]n23)c1 | . | ? | . | ?
O=C(CN1C(=O)CCSc2ccc(S(=O)(=O)N3CCCC3)cc21)Nc1ccccc1 | . | . | . | .
Cc1c(OC(C)C(=O)NCc2ccncc2)ccc2c3c(c(=O)oc12)CCCC3 (stereo not given) | . | 21µM | . | ?
Cn1c(=O)c2c(-c3ccccc3)n(CCCN3CCOCC3)cc2n(C)c1=O | . | . | . | ?
Cc1ccc(Cl)cc1N1CCN(C(=O)CSc2nnc3n2C(C)(C)Cc2ccccc2-3)CC1 | . | 9.2µM | . | 7.31µM
O=C(CCNC(=O)c1ccc(Br)cc1)NNC(=O)c1ccccc1O | . | ? | . | 23µM
Cc1c(Cl)cccc1NC(=S)N1CCCCCC1 | . | ? | . | 18.4µM
OCCOCCN1CCN(C(c2ccccc2)c2ccc(Cl)cc2)CC1 (stereo not given) | . | ? | . | ?
CC(C)c1ccc(NC(=O)C(c2ccc3c(c2)OCO3)N2CCCCC2)cc1 (stereo not given) | . | 18µM | . | 23µM

Screening results from PubChem BioAssay.
